Experimental findings from ChEMBL document CHEMBL3988442, “University of Dundee, Small-Polar-MMV Screening Library” (2021) are described below.

Each structure is given as a SMILES string. For some assays here: Results with a measured potency or affinity are listed apart.

Holding throughout (parameters): scale not given: direction of the effect not stated beside the values
For experiment [1], the target named is Protein translocase subunit SecA (Escherichia coli (strain K12)) (UniProt P10408). The experiment can be described thus: Assay to Identify E. coli SecA ATPase Inhibitors. Format: functional. The note with it: 30 µM.
Experiment [2] deals with T1, Ubiquitin-activating enzyme e1, putative (Leishmania donovani (strain BPK282A1)) (UniProt E9BSI1).
T1 sequence (whole entry): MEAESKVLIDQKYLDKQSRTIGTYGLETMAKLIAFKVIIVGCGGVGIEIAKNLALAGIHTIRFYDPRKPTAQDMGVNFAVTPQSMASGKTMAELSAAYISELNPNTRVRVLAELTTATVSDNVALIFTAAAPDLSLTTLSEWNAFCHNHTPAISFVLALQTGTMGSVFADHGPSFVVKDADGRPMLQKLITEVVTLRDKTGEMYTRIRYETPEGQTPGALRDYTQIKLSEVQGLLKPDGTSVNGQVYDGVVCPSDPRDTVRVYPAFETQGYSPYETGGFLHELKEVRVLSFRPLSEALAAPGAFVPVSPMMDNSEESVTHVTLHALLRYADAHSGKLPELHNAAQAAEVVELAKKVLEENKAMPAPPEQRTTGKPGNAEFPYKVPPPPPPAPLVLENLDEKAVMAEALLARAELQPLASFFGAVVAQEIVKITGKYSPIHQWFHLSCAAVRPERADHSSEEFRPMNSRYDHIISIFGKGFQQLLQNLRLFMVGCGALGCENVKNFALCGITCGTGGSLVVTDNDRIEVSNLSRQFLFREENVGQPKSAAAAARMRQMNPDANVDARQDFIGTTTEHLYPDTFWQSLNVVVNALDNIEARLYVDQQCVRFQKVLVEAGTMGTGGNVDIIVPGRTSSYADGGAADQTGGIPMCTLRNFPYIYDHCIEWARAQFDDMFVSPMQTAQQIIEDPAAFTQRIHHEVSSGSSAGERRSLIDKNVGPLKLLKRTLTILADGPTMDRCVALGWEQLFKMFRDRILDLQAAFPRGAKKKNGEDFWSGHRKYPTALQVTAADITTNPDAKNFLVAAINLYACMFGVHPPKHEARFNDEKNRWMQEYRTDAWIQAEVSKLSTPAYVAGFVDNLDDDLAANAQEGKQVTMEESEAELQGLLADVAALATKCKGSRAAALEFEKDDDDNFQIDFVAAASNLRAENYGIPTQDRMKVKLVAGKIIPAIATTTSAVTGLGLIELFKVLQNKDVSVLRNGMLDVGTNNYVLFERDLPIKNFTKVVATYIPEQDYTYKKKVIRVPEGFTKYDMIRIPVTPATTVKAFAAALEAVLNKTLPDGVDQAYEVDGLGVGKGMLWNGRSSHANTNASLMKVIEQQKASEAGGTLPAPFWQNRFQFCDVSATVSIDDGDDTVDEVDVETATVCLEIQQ
In words: Leishmania donovani Ubiquitin Activating Enzyme (LdE1). Format: functional. The note with it: 30 µM.

In experiment [3] the target is Sialic acid-binding Ig-like lectin 9 (Homo sapiens) (UniProt Q9Y336). The experiment can be described thus: Hs-Siglec9 ALPHAscreen SOP 20170721. The note with it: 10 µM. (In general: Alpha assays give light when donor and acceptor beads are brought close together.)
A further experiment deals with Trypanosoma cruzi. In words: Trypanosoma cruzi phosphomannomutase and mannose-1-phosphate guanylyltransferase assay. The format is functional. The note with it: 10 µM.
Experiment [4] concerns the target T2, Arginase-2, mitochondrial (Homo sapiens) (UniProt P78540).
T2 sequence (whole entry): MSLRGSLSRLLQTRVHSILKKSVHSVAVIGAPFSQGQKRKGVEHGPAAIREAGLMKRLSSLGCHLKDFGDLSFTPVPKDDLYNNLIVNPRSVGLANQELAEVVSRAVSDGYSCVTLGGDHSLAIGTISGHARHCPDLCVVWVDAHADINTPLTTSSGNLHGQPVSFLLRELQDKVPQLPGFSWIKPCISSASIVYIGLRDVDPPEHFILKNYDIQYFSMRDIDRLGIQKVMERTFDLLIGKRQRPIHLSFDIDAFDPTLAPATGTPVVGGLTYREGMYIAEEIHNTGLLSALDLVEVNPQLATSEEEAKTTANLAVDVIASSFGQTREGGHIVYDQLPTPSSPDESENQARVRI
The experiment can be described thus: in vitro enzyme assay to detect the production of urea directly proportional to the activity of Arginase II. Also: in the data most compounds retested in dose-response had high values. The format is functional. As to conditions: 33.3 µM.

In experiment [5] the target is T3, Proteasome subunit beta (Trypanosoma cruzi) (UniProt O96673).
T3 sequence (whole entry): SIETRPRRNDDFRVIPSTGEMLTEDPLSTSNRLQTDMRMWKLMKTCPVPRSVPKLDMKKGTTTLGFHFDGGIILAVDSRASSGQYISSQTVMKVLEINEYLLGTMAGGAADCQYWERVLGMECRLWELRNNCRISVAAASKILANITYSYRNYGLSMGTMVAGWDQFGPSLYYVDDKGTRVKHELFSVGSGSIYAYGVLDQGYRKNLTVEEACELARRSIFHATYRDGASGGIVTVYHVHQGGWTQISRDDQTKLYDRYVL
In words: Trypanosoma cruzi proteasome chymotrypsin-like activity (TcProtChymo) assay. Also: in the data most compounds retested in dose-response had high values. The format is functional. As to conditions: 9.37 µM.

For another experiment, the species on record is Homo sapiens. The experiment can be described thus: To identify inhibition of the IFN signalling (Jak-Stat) pathway via expression of an eGFP reporter gene under the control of an IFN-stimulated response element (ISRE) containing MxA promoter. The format is functional. The note with it: 30 µM. A general note: A reporter such as luciferase makes a cellular process visible.

Experiment [6] addresses T4, Tyrosyl-tRNA synthetase, putative (Trypanosoma cruzi (strain CL Brener)) (UniProt Q4DSP6).
T4 sequence (whole entry): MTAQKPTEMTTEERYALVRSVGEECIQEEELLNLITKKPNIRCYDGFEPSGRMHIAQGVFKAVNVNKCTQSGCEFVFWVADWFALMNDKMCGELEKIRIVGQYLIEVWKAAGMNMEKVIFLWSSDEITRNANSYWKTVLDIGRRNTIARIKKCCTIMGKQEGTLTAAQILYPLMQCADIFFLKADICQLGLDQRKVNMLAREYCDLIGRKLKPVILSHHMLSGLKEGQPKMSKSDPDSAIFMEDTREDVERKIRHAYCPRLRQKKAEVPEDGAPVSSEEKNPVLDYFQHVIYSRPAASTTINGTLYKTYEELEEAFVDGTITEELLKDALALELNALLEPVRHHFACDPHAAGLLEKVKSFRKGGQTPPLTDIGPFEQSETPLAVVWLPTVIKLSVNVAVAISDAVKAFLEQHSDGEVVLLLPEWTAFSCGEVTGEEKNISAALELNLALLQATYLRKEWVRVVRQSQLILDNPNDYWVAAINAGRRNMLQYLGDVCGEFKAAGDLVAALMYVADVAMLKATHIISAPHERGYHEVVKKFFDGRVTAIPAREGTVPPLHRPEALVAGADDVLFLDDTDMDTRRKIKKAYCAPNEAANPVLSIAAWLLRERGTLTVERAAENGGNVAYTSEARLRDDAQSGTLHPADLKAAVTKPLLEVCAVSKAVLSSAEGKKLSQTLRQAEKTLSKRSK
The experiment can be described thus: Trypanosoma cruzi tyrosyl tRNA synthetase (TcYRS) _High Tyrosine SOP. Also: in the data most compounds retested in dose-response had high values. The format is functional. As to conditions: 30 µM.

Experiment [7] has as its target T4, Tyrosyl-tRNA synthetase, putative (Trypanosoma cruzi (strain CL Brener)). In words: Trypanosoma cruzi tyrosyl tRNA synthetase (TcYRS) SOP. Format: functional. As to conditions: 30 µM.
The target in experiment [8] is Chromo domain-containing protein 1 (Saccharomyces cerevisiae (strain ATCC 204508 / S288c) (Baker's yeast)) (UniProt P32657). The experiment can be described thus: ScCHD-1 Enzyme Inhibition Assay. Also: in the data most compounds retested in dose-response had high values. Format: functional. As to conditions: 30 µM.
Chromo domain-containing protein 1 (Saccharomyces cerevisiae (strain ATCC 204508 / S288c) (Baker's yeast)), sequence (P32657 whole entry, the tested form may be a part): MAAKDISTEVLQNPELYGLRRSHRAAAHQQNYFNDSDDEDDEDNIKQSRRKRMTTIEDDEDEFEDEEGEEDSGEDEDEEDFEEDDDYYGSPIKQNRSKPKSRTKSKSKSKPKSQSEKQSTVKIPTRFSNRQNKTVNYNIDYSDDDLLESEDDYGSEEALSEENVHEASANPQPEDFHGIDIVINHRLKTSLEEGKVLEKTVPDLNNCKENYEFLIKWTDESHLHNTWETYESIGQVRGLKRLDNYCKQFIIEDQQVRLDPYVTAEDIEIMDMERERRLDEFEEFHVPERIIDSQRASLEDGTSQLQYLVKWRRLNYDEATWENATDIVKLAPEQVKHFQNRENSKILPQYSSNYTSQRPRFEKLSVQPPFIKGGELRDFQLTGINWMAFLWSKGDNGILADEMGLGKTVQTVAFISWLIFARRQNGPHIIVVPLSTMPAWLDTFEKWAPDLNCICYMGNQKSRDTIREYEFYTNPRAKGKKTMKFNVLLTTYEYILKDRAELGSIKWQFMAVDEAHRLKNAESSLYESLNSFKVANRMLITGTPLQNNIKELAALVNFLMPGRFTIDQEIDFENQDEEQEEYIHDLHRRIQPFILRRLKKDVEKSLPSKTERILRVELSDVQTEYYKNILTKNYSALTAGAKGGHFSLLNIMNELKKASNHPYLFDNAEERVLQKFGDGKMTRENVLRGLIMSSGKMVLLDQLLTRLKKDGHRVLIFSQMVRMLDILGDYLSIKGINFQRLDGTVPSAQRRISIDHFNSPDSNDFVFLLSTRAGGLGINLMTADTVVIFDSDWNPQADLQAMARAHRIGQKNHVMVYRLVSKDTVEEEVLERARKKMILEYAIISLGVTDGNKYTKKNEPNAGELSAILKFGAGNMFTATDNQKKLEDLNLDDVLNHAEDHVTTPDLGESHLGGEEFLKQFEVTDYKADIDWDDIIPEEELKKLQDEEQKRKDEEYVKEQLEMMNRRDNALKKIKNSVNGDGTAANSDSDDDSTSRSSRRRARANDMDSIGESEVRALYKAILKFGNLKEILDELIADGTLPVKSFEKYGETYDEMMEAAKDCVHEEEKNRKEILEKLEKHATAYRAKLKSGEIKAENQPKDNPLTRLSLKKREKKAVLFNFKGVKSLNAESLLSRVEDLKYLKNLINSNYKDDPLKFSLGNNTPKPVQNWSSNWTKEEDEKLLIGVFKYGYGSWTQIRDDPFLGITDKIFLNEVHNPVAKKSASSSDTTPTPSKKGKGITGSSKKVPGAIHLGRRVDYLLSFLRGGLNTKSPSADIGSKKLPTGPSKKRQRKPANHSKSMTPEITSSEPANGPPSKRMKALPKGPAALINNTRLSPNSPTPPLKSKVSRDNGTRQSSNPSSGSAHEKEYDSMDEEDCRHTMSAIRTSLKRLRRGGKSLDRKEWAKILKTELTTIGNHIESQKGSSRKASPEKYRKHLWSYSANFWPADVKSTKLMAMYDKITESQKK

Protein translocase subunit SecA (Escherichia coli (strain K12)), sequence (P10408 whole entry): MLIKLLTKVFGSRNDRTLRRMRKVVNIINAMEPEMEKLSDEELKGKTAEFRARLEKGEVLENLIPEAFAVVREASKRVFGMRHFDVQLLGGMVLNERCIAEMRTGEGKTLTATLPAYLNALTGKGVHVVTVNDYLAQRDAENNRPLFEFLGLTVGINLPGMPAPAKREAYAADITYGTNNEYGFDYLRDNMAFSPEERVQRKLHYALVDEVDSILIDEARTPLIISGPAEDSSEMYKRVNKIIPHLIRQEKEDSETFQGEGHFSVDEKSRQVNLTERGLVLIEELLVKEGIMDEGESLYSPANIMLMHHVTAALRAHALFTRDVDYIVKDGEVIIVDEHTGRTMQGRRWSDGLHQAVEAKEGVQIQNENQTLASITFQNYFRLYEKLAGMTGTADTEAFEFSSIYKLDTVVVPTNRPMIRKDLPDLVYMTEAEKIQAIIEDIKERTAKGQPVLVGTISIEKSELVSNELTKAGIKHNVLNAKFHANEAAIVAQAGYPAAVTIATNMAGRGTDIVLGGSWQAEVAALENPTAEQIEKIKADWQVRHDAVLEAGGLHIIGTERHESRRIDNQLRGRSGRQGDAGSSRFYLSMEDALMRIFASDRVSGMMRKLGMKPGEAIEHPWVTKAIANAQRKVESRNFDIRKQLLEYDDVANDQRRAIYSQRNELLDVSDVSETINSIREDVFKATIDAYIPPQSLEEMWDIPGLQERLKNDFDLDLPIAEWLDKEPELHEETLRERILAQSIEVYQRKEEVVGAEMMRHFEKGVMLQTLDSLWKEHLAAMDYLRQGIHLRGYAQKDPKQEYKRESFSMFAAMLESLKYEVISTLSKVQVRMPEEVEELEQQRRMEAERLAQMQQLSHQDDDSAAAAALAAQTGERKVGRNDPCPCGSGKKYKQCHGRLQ
Sialic acid-binding Ig-like lectin 9 (Homo sapiens), sequence (Q9Y336 whole entry): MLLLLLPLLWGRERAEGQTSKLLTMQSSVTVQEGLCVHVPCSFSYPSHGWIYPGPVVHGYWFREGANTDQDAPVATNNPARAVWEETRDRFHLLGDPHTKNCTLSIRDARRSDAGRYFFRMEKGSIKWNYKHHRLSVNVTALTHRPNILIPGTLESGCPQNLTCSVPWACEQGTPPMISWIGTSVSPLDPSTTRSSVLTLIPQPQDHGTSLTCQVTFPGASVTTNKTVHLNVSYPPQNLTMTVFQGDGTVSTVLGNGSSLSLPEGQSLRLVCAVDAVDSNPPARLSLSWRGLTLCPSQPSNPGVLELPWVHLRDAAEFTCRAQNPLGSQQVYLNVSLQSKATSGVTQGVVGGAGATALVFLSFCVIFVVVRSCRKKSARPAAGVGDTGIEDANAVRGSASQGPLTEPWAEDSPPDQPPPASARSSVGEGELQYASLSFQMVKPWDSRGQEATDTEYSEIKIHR

For `Cc1cc(C)n(CC2CCCCN2C(=O)c2ccc3nncn3c2)n1` (stereo not given), the Percent Effect in [1] was -7.43%; in experiment [2] it was 8%; in experiment [3], 0.804%; in the experiment on Trypanosoma cruzi, 2.01%; in experiment [4], -1.77%; in experiment [5], 8.06%. The Percent Effect in the experiment filed under Homo sapiens is 6.43%; in experiment [6], 5.79%; in [7] it was 10.3%; in experiment [8], -4.66%.

Take `Cc1ccc(C(=O)N2CCN(Cc3ccsc3)CC2)n1C`: the Percent Effect is -2.67% in [1]; 5.33% in [2]; 2.26% in [3]; -1.61% in the experiment with Trypanosoma cruzi; 0.887% in [4]; 5.34% in experiment [5]. Moreover, the Percent Effect in the experiment listed under Homo sapiens was -8.24%; in [6], 5.79%; in experiment [7] it was 7.69%; in experiment [8], -6.68%.

In the case of `Cc1cnn(CC2CCCN2C(=O)c2ccc(OC(C)C)nc2)c1` (stereo not given), the Percent Effect in experiment [1] was -0.574%; in [2], -2.56%; in experiment [3], 12.5%; with Trypanosoma cruzi it was 0.657%; in experiment [4], 4.92%; in experiment [5] it was -5.89%. Moreover, the Percent Effect was -3.81% in the experiment filed under Homo sapiens, -3.35% in experiment [6], 1.21% in experiment [7] and 2.64% in [8].

As to `CCC(NC(=O)c1ccco1)c1ccccc1OCC(=O)N1CCCC1` (stereo not given), the Percent Effect in experiment [1] was -0.841%; in experiment [2], 20.5%; in experiment [3], -7.21%; with Trypanosoma cruzi it was 8.92%; in experiment [4], -5.33%; in experiment [5] it was 12.5%. The Percent Effect in the experiment listed under Homo sapiens was 13.3%; in [6], 3.35%; in experiment [7] it was 22.9%; in experiment [8], -5.94%.

Consider `Cc1occc1C(=O)NCc1ccc(N2CCCC(C(N)=O)C2)cc1` (stereo not given), for which the Percent Effect was -2.46% in [1]; 8% in [2]; -3.46% in [3]; -3.61% with Trypanosoma cruzi; 10.6% in experiment [4]; 13% in experiment [5]. Besides, the Percent Effect was 16.5% in the experiment listed under Homo sapiens, 2.63% in experiment [6], 7.69% in experiment [7] and -9.94% in experiment [8].

Regarding `CN(C)CCOCC1CN(Cc2ccsc2)Cc2ccnn2C1` (stereo not given), the Percent Effect in experiment [1] is -2.84%; in experiment [2], -1.3%; in experiment [3] it was 1.33%; with Trypanosoma cruzi, -3.41%; in experiment [4] it was -1.62%; in experiment [5], 2.21%. The Percent Effect in the experiment filed under Homo sapiens is -1.71%; in [6], 1.58%; in experiment [7], 2.56%; in experiment [8] it was 0.0554%.

Regarding `CCc1ccc(O)c(C(=O)NC2CCN(S(=O)(=O)CC)CC2)c1`, the Percent Effect in experiment [1] was -6.37%; in experiment [2], 17.9%; in [3], -17.5%; in the experiment with Trypanosoma cruzi it was 5.35%; in experiment [4], -4.92%; in [5], 10.2%. In addition, the Percent Effect in the experiment listed under Homo sapiens is 20.5%; in [6] it was 1.44%; in experiment [7], 22.9%; in experiment [8] it was -10.9%.

As to `CN(C)CCN1CCCC12CCN(C(=O)c1cnccn1)CC2`, the Percent Effect in experiment [1] is -2.79%; in experiment [2], 11.7%; in experiment [3], 2.72%; with Trypanosoma cruzi, 2.81%; in experiment [4] it was 4.57%; in [5], 3.69%. For the same compound, the Percent Effect in the experiment filed under Homo sapiens was 0.368%; in experiment [6] it was 7.73%; in [7] it was 15%; in experiment [8], -6.82%.

`O=S(=O)(C1CC1)N1CCC2(CC1)CC(Oc1cccnc1)CO2` (stereo not given): the Percent Effect was -7.74% in [1]; 9.09% in experiment [2]; 4.03% in experiment [3]; 2.43% in the experiment on Trypanosoma cruzi; -3.24% in experiment [4]; -1.15% in experiment [5]. The Percent Effect was -0.725% in the experiment listed under Homo sapiens, 3.68% in experiment [6], 0% in experiment [7] and -0.139% in experiment [8].

On to `Cc1ccc(OC2(C(=O)O)CCN(C(=O)c3ccc(F)cc3)CC2)cn1`, for which the Percent Effect in experiment [1] is -6.12%; in experiment [2], -2.7%; in [3] it was 27.8%; in the experiment with Trypanosoma cruzi, 9.41%; in experiment [4] it was -1.05%; in [5], 1.88%. Also, the Percent Effect in the experiment filed under Homo sapiens is -18.1%; in experiment [6] it was 2.66%; in experiment [7] it was 7.32%; in experiment [8], -1.29%.

As to `COc1c(C2CCCN2C(=O)c2c[nH]c3ncccc23)c(C)nn1C` (stereo not given), the Percent Effect was -5.03% in experiment [1]; 7.79% in experiment [2]; 8.63% in [3]; -5.41% in the experiment on Trypanosoma cruzi; 2.25% in experiment [4]; 7.02% in experiment [5]. Moreover, the Percent Effect in the experiment filed under Homo sapiens is 1.49%; in [6], 5.88%; in [7], 7.06%; in experiment [8], -7.9%.
